Where “and” joins values, the source holds several entries; their conditions need not be identical. Identical values can stand only once. Hit rate of the full screen: of about 5,500 compounds, about 2,000 (36%) were called active. About 18% were inconclusive and are not listed. Rule as the data show it: active = normalized growth mostly below about 0.91 (no sharp cut-off); inconclusive = no clear call, values can overlap the other calls; inactive = mostly above about 0.92. This is one part of the list.
Assay: chemical genetic growth profiling, strain panel (AID 1159580);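 also: tested at 20 µM; growth read once vehicle control cultures reached saturation at 30 °C; 1 = growth at the plate median or of vehicle wells; lower values mean less growth of the strain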
Conditions: S. cerevisiae deletion strains, growth OD

Measured: normalized growth

CC(Cc1ccc(O)c(O)c1)(NN)C(=O)O (stereo not drawn)
inactive: locus YAL021C, strain ccr4, hits give low values 1 | locus YAL026C, strain drs2, hits give low values 1 | locus YAL030W, strain snc1, hits give low values 0.997 | locus YBL061C, strain skt5, hits give low values 1.01 | locus YBR009C, strain hhf1, hits give low values 0.982 | locus YBR021W, strain FUR4, hits give low values 1.01 | locus YBR023C, strain chs3, hits give low values 0.976 | locus YBR171W, strain sec66, hits give low values 1.01 | locus YBR229C, strain ROT2, hits give low values 1 | locus YBR231C, strain swc5, hits give low values 0.997 | locus YBR279W, strain paf1, hits give low values 0.988 | locus YCL011C, strain gbp2, hits give low values 1.02 | locus YCL016C, strain dcc1, hits give low values 1.01 | locus YCL029C, strain bik1, hits give low values 1.02 | locus YCL069W, strain vba3, hits give low values 1 | locus YCR088W, strain abp1, hits give low values 1 | locus YDL005C, strain med2, hits give low values 1 | locus YDL035C, strain GPR1, hits give low values 1 | locus YDL040C, strain nat1, hits give low values 1 | locus YDL074C, strain BRE1, hits give low values 0.972 | locus YDL101C, strain DUN1, hits give low values 1.02 | locus YDL134C, strain PPH21, hits give low values 1.04 | locus YDL185W, strain tfp1, hits give low values 0.989 | locus YDL192W, strain arf1, hits give low values 1.01 | locus YDR001C, strain nth1, hits give low values 0.994 | locus YDR069C, strain doa4, hits give low values 0.99 | locus YDR101C, strain arx1, hits give low values 1 | locus YDR137W, strain rgp1, hits give low values 1.04 | locus YDR159W, strain sac3, hits give low values 1 | locus YDR162C, strain NBP2, hits give low values 1.01 | locus YDR195W, strain ref2 0.972 | locus YDR297W, strain sur2, hits give low values 1 | locus YDR318W, strain mcm21, hits give low values 1.01 | locus YDR334W, strain swr1, hits give low values 0.999 | locus YDR335W, strain msn5, hits give low values 0.982 | locus YDR388W, hits give low values 1.01 | locus YDR392W, strain spt3, hits give low values 0.985 | locus YDR502C, strain sam2, hits give low values 1.01 | locus YEL003W, strain gim4, hits give low values 0.991 | locus YEL037C, strain rad23, hits give low values 1.02 | locus YEL061C, strain CIN8 (second series), hits give low values 0.999 | locus YEL061C, strain CIN8, hits give low values 1.01 | locus YER015W, strain faa2, hits give low values 0.984 | locus YER016W, strain bim1, hits give low values 1.01 | locus YER110C, hits give low values 1.02 | locus YER111C, strain swi4, hits give low values 1.01 | locus YER155C, strain BEM2 (second series), hits give low values 1.01 | locus YER155C, strain BEM2, hits give low values 0.999 | locus YER167W, strain BCK2, hits give low values 1.01 | locus YFR010W, strain ubp6, hits give low values 0.986 | locus YGL078C, strain dbp3, hits give low values 0.979 | locus YGL086W, strain mad1, hits give low values 1.02 | locus YGL167C, strain pmr1, hits give low values 1 | locus YGL173C, strain kem1, hits give low values 1.03 | locus YGL227W, strain vid30, hits give low values 0.989 | locus YGL240W, strain doc1, hits give low values 1 | locus YGL248W, strain PDE1, hits give low values 0.991 | locus YGL253W, strain hxk2, hits give low values 0.997 | locus YGR078C, strain PAC10, hits give low values 0.966 | locus YGR135W, strain pre9, hits give low values 1.01 | locus YGR229C, strain SMI1, hits give low values 0.992 | locus YGR252W, strain gcn5, hits give low values 1.01 | locus YHR013C, strain ard1, hits give low values 1.04 | locus YHR027C, strain rpn1, hits give low values 0.995 | locus YHR030C, strain SLT2, hits give low values 0.997 and 0.958 | locus YHR079C, strain IRE1 (second series), hits give low values 1.02 | locus YHR079C, strain IRE1, hits give low values 0.961 | locus YHR094C, strain hxt1, hits give low values 1.01 | locus YHR129C, strain ARP1, hits give low values 1.01 | locus YHR142W, strain chs7, hits give low values 1.02 | locus YHR200W, strain rpn10, hits give low values 1.01 | locus YIL066C, strain RNR3, hits give low values 0.965 | locus YIL073C, strain SPO22, hits give low values 1.14 | locus YIL125W, strain kgd1, hits give low values 1 | locus YIR030C, strain dcg1, hits give low values 1.01 | locus YJL092W, strain hpr5, hits give low values 0.997 | locus YJL095W, strain BCK1 (second series), hits give low values 0.996 | locus YJL095W, strain BCK1, hits give low values 1 and 0.954 | locus YJL115W, strain asf1, hits give low values 0.983 | locus YJL129C, strain trk1, hits give low values 1.02 | locus YJL134W, strain LCB3, hits give low values 1 | locus YJL154C, strain vps35, hits give low values 1.01 | locus YJL164C, strain tpk1, hits give low values 1.01 | locus YJL166W, strain qcr8, hits give low values 1.02 | locus YJL168C, strain set2, hits give low values 1.01 | locus YJL187C, strain SWE1 (second series), hits give low values 1 | locus YJR043C, strain POL32, hits give low values 1.01 | locus YJR066W, strain TOR1, hits give low values 0.936
